hcGAS inh: inhibitors of human cGAS. Q8N884. recombinant h-cGAS, ATP depletion, Kinase-Glo luminescence. inhibition, % at 12.5 µM. hit rate 0.081% among 290,000;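 also: 0% = vehicle reaction and 100% = reaction without DNA for no activity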
Target sequence (Q8N884 whole entry, looked up): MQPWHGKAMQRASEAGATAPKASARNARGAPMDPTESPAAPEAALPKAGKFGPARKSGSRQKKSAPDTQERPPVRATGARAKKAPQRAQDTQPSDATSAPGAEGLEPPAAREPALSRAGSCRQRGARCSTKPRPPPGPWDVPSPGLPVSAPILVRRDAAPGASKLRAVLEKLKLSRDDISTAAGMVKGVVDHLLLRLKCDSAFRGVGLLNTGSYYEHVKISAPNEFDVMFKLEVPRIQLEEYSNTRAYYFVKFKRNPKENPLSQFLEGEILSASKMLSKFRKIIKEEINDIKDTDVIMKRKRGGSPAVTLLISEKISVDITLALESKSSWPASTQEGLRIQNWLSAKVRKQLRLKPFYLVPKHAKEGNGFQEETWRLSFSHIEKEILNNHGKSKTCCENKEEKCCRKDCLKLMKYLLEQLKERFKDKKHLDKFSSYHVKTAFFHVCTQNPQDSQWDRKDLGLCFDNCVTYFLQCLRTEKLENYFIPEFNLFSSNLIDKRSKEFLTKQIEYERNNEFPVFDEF
mcGAS lum: mouse cGAS inhibition by luminescence; recombinant cGAS, Kinase-Glo ATP depletion luminescence; inhibition, % at 12.5 µM; hit rate 0.15% among 160,000; AID 1259399;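 also: 0% = negative control wells and 100% = reference inhibitor with no enzyme activity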
NPYLR7 agonist: activates Aedes aegypti NPYLR7 receptor | HEK293T NPYLR7/Galpha15, GCaMP6s calcium fluorescence | activation, % at 10 µM | hit rate 0.15% among 270,000 | AID 1259423; in the data active = activation above about 40%;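 also: 0% = vehicle and 100% = reference agonist at the receptor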
Starred values were filed as active, the others as inactive; . = no result shown; ! = repeats disagree. This is a sample that favours compounds with a hit; in the whole collection about 0.3% have one here. Rule as the data show it, unless noted: active = inhibition above about 40%; inactive = the rest.

SMILES | hcGAS inh | mcGAS lum | NPYLR7 agonist
Cc1c(C)n2c3c(=O)n(Cc4ccccc4F)c(=O)n(C)c3nc2n1CCCO | -8 | . | -1
Cc1cccc(-n2nc(-c3ccc([N+](=O)[O-])cc3)cc2C(=O)NC2CCN(Cc3ccccc3)CC2)c1 | -5 | -4 | 2
COCCCN1COc2ccc3c(c2C1)O/C(=C\c1cc(OC)c(OC)c(OC)c1)C3=O | -8 | -10 | 61*
CCCC(CCC)C(=O)NCCn1ncc2c(NCC(C)C)nc(SC)nc21 | -5 | -8 | .
CCOC(=O)C1CCN(C(=O)C(C)n2ccsc2=NC(=O)c2cccc(C(F)(F)F)c2)CC1 (configuration not stated) | 3 | . | -8
O=C1NC(=S)S/C1=C\c1ccc(-c2ccccc2C(=O)O)o1 | 66* | 83* | 15
CCOc1ccc(NC(=O)CC(C)O)cc1 (configuration not stated) | -3 | . | -4
CCOC(=O)N1CCN(c2ccc(/C=C(\C#N)c3nc4ccccc4[nH]3)o2)CC1 | -7 | . | 102*
CC1CCCCC12NC(=O)N(CC(=O)OCC(=O)C(C)(C)C)C2=O (configuration not stated) | -8 | -5 | 11
CCOC(=O)CCCC(=O)N(Cc1ccco1)Cc1nc2cc(Cl)ccc2o1 | -7 | -5 | -5
COCCCNCc1nc2sc3c(c2c(=O)[nH]1)CCN(Cc1ccccc1)C3 | 4 | 3 | -4
O=C(O)CCCN1C(=O)/C(=C\c2ccc(O)cc2)SC1=S | -4 | -1 | 61
CCOC(=O)c1nn(-c2ccccc2Cl)c(=O)cc1OCC(=O)NCc1ccccc1 | -1 | . | 7
CCCc1[nH]n(-c2ccc(Cl)cc2)c(=O)c1/C=C1\NC(=O)N(Cc2ccc(C)cc2)C1=O | -3 | -8 | 45*
COc1ccccc1-c1cc(C(=O)NCCCN2CCOCC2)n2nc(-c3ccccc3)cc2n1 | -5 | -8 | .
COc1cc(SC)ccc1C(=O)NCCCC12CC3CC(CC(C3)C1)C2 | -9 | -5 | 1
Cc1cc(O)c(CN2CCN(C)CC2)c2c1C(=O)/C(=C/c1ccncc1)O2 | -3 | -2 | 26
CCc1cnc(C)nc1NCc1cccnc1-n1cnc2ccccc21 | -4 | . | 15
CCOC(=O)N1CCc2c(sc(NC(=O)C(C)C)c2-c2nc3ccccc3s2)C1 | -4 | . | 5
O=C(O)c1csc(CSc2nnc(-c3ccncc3)n2-c2cccc(C(F)(F)F)c2)n1 | 1 | 1 | 49*
CN1CCN(c2ccc(C(F)(F)F)cc2NC(=O)Cc2c[nH]c3ccccc23)CC1 | -4 | -5 | -1
COc1ccc(C)cc1-n1c(Cn2ccnc2)nnc1SCC(=O)O | -4 | . | 13
O=C(O)c1ccccc1N=Nc1c(O)n(Cc2ccc(F)cc2)c2ccccc12 | -2 | -6 | -2
COC(=O)c1ccc(C=CC(=O)c2ccc(O)c(OC)c2)cc1 | -4 | 44* | 0
CCCCCc1ccc(C(=O)CSc2nnc(NC(=O)c3ccc(C(C)(C)C)cc3)s2)cc1 | -1 | 1 | 3
SMILES | hcGAS inh | mcGAS lum | NPYLR7 agonist
CNS(=O)(=O)CC1CCCN1C(=O)c1cc2c(s1)CCCC2 (configuration not stated) | -2 | . | -7
COc1ccc(C(C)NS(=O)(=O)c2ccc(Cl)cc2C(F)(F)F)cc1F (configuration not stated) | 2 | . | 107*
CCC(=O)N(C)c1nnc(C23CC4CC(CC(C4)C2)C3)s1 | -4 | -2 | 3
CCCc1[nH]n(-c2cccc(Cl)c2)c(=O)c1/C=C1\NC(=O)N(Cc2ccc(C)cc2)C1=O | 7 | 1 | -2
CSc1nnc2c(n1)OC(c1ccc(OC(=O)c3ccc(Br)cc3)cc1)Nc1ccccc1-2 (configuration not stated) | -3 | -5 | 46*
O=c1[nH]c(CCl)nc2sc3c(c12)CCN(Cc1ccccc1)C3 | 1 | . | 45*
O=C(Nc1ccc(Cl)cc1)N1CCCN(C2CC2)CC1 | -8 | . | 1
Cc1cccc2cc(CO)c(-c3cc(NCCO)nc4[nH]ccc34)nc12 | -6 | -8 | 8
CC(=O)Oc1ccc2c(c1OC(C)=O)C(=O)c1ccccc1C2=O | -1 | 0 | 5
Cc1csc(C(C#N)C(=O)c2cn(CC(=O)C(C)(C)C)nn2)n1 (configuration not stated) | 45* | -7 | -1
CCCN(Cc1ccsc1)CC(O)COc1ccccc1 (configuration not stated) | -4 | 41* | 27
CCOc1ccc(C2c3[nH]c4ccccc4c3CCN2C(=O)CCCN2CCCC2=O)cc1 (configuration not stated) | -6 | . | 13
O=C(O)C=C1C(=O)Nc2ccccc21 | -6 | -4 | -1
CN(CCNC(=O)C(F)(F)F)C(=O)Nc1cccc(F)c1 | -9 | -4 | -8
O=C(O)c1ccc(-n2c(O)c(C=C3C=Nc4ccccc43)sc2=S)cc1 | -7 | -1 | -1
CC(C)C(C(=O)O)N1C(=O)/C(=C/c2ccc(O)cc2)SC1=S (configuration not stated) | -3 | -5 | 68*
CCOC(=O)c1nc2ccccc2nc1N1CCN(C(=O)N2CCOCC2)CC1 | -6 | . | 52*
Nc1c(S(=O)(=O)O)cc2c3c(cccc13)C(=O)N(CCO)C2=O | -8 | -1 | 93*
Cc1ccc(F)cc1CC(=O)NC1C=CS(=O)(=O)C1 (configuration not stated) | -1 | 3 | 8
O=C(/C=C/c1ccc(Cl)cc1Cl)n1cccn1 | 4 | 44* | -10
COc1ccccc1CCNC(=O)c1ccc(Cn2c(C)nc3ccccc32)o1 | -3 | . | 64*
CCOc1ccc(S(=O)(=O)Nc2ccc(C(=O)NC(C)CC)cc2)cc1 (configuration not stated) | 1 | -9 | 0
CCCCCCCCCCCCCC(=O)N(Cc1ccc(OS(=O)(=O)CC)cc1)C(C)C | 3 | 0 | .
CCC(C)N(Cc1ccc(OC)c(OS(=O)(=O)C(C)C)c1)C(=O)Nc1ccccc1OC (configuration not stated) | 0 | -7 | 12
CCC(CC)n1ncc(C)c1NC(=O)c1ncccc1C | -6 | -14 | 6
SMILES | hcGAS inh | mcGAS lum | NPYLR7 agonist
O=c1oc2c(-c3ccc(Br)cc3)cc(O)cc2s1 | -5 | -6 | 0
COc1ccc(Cl)cc1Nc1nnc(-c2cc3c(ccc4ccccc43)oc2=O)s1 | -6 | -5 | 59*
O=C(Nc1ccc2c(c1)OCO2)C(C1CCCC1)N1CCN(C(=O)c2ccc(F)cc2F)CC1 (configuration not stated) | -1 | 0 | -6
CCCCC(CC)C(=O)Nc1ccc(N2CCN(c3ccccc3OC)CC2)c(C(=O)NCc2ccc(F)cc2)c1 (configuration not stated) | -11 | -5 | 21
Clc1c(-c2nnco2)sc2ccccc12 | 1 | . | -2
COc1ccc(N=C(N)N)cc1 | -7 | . | 5
O=[N+]([O-])c1c[n+]([O-])n(-c2ccc3c(c2)OCCO3)n1 | -2 | -8 | 2
N#Cc1c(SCc2ccccc2C(F)(F)F)sc2c(O)cc(=O)[nH]c12 | 6 | 63* | -1
COc1cc(OC)cc(C(=O)N2CCN(C(C(=O)Nc3ccc(NC(C)=O)cc3)C3CCCC3)CC2)c1 (configuration not stated) | -6 | -5 | 60*

High-throughput results as filed in PubChem.
